# Experimental data reported in the supplement of paper PMC9694430.
# Where “and” joins values, the source holds several entries; their conditions need not be identical. Equal values may be shown once.
# Experiments:
# Experiment in all cases: thermal shift delta Tm vs DMSO control; higher = stronger stabilization (binding)
# Conditions in all cases: 12.5 µM; protein concentration 2 µM
# [1] = tested on: LOC_OS01G01410-cb001
# In short: (§1)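 Purified, E. coli-expressed rice kinase domain constructs were tested by differential scanning fluorimetry in 96-well plates: 19.5 μl of 2 μM kinase in 100 mM potassium phosphate pH 7.5, 150 mM NaCl, 10% glycerol, 5 × SYPRO Orange, plus compound in DMSO. Fluorescence was read from 25°C to 95°C at 0.05°C/s. Melting temperatures came from Boltzmann fits, and the shift is the triplicate mean relative to protein with DMSO alone.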
# [2] = tested on: LOC_OS01G02750-cb003
# In short: as §1
# [3] = tested on: LOC_OS01G10900-cb004
# In short: as §1
# [4] = tested on: LOC_OS01G13800-cb001
# In short: as §1
# [5] = tested on: LOC_OS01G14860-cb001
# In short: as §1
# [6] = tested on: LOC_OS01G21960-cb002
# In short: as §1
# [7] = tested on: LOC_OS01G39600-cb002
# In short: as §1
# [8] = tested on: LOC_OS01G48390-cb002
# In short: as §1
# [9] = tested on: LOC_OS01G51400-cb002
# In short: as §1
# [10] = tested on: T1, LOC_OS01G52050-cb004
# T1 sequence (whole entry): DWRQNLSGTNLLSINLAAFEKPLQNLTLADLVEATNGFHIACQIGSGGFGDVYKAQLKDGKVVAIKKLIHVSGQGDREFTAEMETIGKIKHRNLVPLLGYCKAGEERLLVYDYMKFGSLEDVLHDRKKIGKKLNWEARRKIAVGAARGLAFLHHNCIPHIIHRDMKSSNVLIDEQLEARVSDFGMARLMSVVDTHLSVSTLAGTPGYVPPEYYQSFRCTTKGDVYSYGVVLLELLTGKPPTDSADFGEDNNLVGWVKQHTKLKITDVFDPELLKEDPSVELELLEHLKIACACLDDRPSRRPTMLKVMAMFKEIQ
# In short: as §1
# [11] = tested on: LOC_OS01G57100-cb003
# In short: as §1
# [12] = tested on: LOC_OS01G60330-cb001
# In short: as §1
# [13] = tested on: LOC_OS01G60700-cb002
# In short: as §1
# [14] = tested on: LOC_OS01G63280-cb003
# In short: as §1
# [15] = tested on: LOC_OS01G67340-cb003
# In short: as §1
# [16] = tested on: LOC_OS01G70970-cb002
# In short: as §1
# [17] = tested on: LOC_OS02G07810-cb001
# In short: as §1
# [18] = tested on: LOC_OS02G08530-cb003
# In short: as §1
# [19] = tested on: LOC_OS02G14120-cb001
# In short: as §1
# [20] = tested on: LOC_OS02G17970-cb001
# In short: as §1
Structure (SMILES),thermal shift delta Tm [1],thermal shift delta Tm [2],thermal shift delta Tm [3],thermal shift delta Tm [4],thermal shift delta Tm [5],thermal shift delta Tm [6],thermal shift delta Tm [7],thermal shift delta Tm [8],thermal shift delta Tm [9],thermal shift delta Tm [10],thermal shift delta Tm [11],thermal shift delta Tm [12],thermal shift delta Tm [13],thermal shift delta Tm [14],thermal shift delta Tm [15],thermal shift delta Tm [16],thermal shift delta Tm [17],thermal shift delta Tm [18],thermal shift delta Tm [19],thermal shift delta Tm [20]
Oc1cc(CNC(=S)/C=C/c2cc(O)c(O)c(Br)c2)cc(O)c1O,4.72 °C,1.04 °C,-0.23 °C,4.09 °C,2.93 °C,5.85 °C,0.87 °C,0.74 °C,1.58 °C,1.78 °C,7.83 °C,17.7 °C,-0.76 °C,20 °C,0.53 °C,0.97 °C,4.09 °C,-1.06 °C,-0.83 °C,7.15 °C
C=CC(=O)Nc1cccc(Nc2nc(Nc3ccc(Oc4ccnc(C(=O)NC)c4)cc3)ncc2F)c1,4.52 °C,1.34 °C,1.05 °C,0.7 °C,4.66 °C,2.14 °C,1.74 °C,0.98 °C,0.31 °C,3.1 °C,2.13 °C,6.9 °C,1.08 °C,0.49 °C,0.92 °C,1.63 °C,0.76 °C,2.72 °C,6.96 °C,0.81 °C
O=C(Nc1c[nH]nc1-c1nc2ccc(CN3CCOCC3)cc2[nH]1)NC1CC1,5.91 °C,3.78 °C,2.15 °C,-0.38 °C,8.12 °C,3.45 °C,6.02 °C,2.89 °C,0.42 °C,7.67 °C,0.91 °C,11.9 °C,1.09 °C,5.34 °C,1.94 °C,7.9 °C,0.64 °C,3.3 °C,11.9 °C,0.14 °C
COC(=O)N[C@@H](C)CNc1nccc(-c2cn(C(C)C)nc2-c2cc(Cl)cc(NS(C)(=O)=O)c2F)n1 [Encorafenib (LGX818)],0.41 °C,0.83 °C,0.1 °C,-0.12 °C,5.56 °C,0.28 °C,0.05 °C,0.2 °C,0.1 °C,0.5 °C,1.3 °C,0.6 °C,1.13 °C,16.6 °C,0.27 °C,0.24 °C,0.09 °C,0.83 °C,1.23 °C,0.55 °C
C=CCc1ccc(O)c(-c2ccc(O)c(CC=C)c2)c1 [Honokiol],0.83 °C,1.12 °C,0.85 °C,0.22 °C,0.9 °C,1.38 °C,1.21 °C,0.93 °C,0.36 °C,1.76 °C,2.73 °C,0.73 °C,1.34 °C,1.12 °C,1.09 °C,0.71 °C,1.8 °C,1.59 °C,0.96 °C,1.32 °C
C[C@@H](Oc1cc(-n2cnc3ccc(CN4CCN(C)CC4)cc32)sc1C(N)=O)c1ccccc1C(F)(F)F,0.17 °C,0.34 °C,3.48 °C,0.56 °C,0.12 °C,1.19 °C,0.33 °C,0.1 °C,-0.17 °C,0.53 °C,0.34 °C,0.7 °C,0.72 °C,0.17 °C,0.69 °C,0.44 °C,1.22 °C,3.01 °C,-0.04 °C,0.25 °C
CNC(=O)c1cc(COc2nnc(Nc3ccc(Cl)cc3)c3ccoc23)ccn1 [Telatinib],0.67 °C,0.92 °C,0.29 °C,0.36 °C,0.15 °C,0.85 °C,-0.38 °C,0.26 °C,0.08 °C,0.21 °C,1.9 °C,0.6 °C,0.35 °C,0.76 °C,0.82 °C,0.19 °C,0.85 °C,0.69 °C,-0.19 °C,1.35 °C
O=c1cc(N2CCOCC2)oc2c(-c3cccc4c3sc3ccccc34)cccc12,-0.61 °C,-1.71 °C,3.77 °C,-1.29 °C,0.08 °C,-0.64 °C,-1.62 °C,-0.49 °C,-1.28 °C,-0.72 °C,0.74 °C,0.23 °C,-0.43 °C,-0.77 °C,-0.51 °C,-0.71 °C,-0.42 °C,0.52 °C,0.46 °C,0.12 °C
CN(c1ncccc1CNc1nc(Nc2ccc3c(c2)CC(=O)N3)ncc1C(F)(F)F)S(C)(=O)=O,1.79 °C and 2.31 °C,3.54 °C and 4.36 °C,1.71 °C and 2.09 °C,-0.44 °C and -0.69 °C,4.96 °C and 3.99 °C,2.13 °C and 2.41 °C,8.29 °C and 12.3 °C,2.62 °C and 2.82 °C,1.29 °C and 1.71 °C,5.25 °C and 6.24 °C,1.74 °C and 1.7 °C,2.27 °C and 2.55 °C,0.88 °C and 1.26 °C,2.29 °C and 3.24 °C,1.9 °C and 2.14 °C,6.41 °C and 7.59 °C,0.34 °C and 0.67 °C,1.99 °C and 2.23 °C,4.47 °C and 5.67 °C,0.58 °C and 1.27 °C
Cn1cc(-c2ccc3ncc(Cc4ccc5ncccc5c4)n3n2)cn1,0.75 °C,0.95 °C,6.36 °C,0.22 °C,0.23 °C,0.62 °C,0.86 °C,1.24 °C,0.47 °C,0.62 °C,0.9 °C,1.91 °C,0.96 °C,0.15 °C,0.76 °C,0.25 °C,1.07 °C,1.43 °C,2.22 °C,0.32 °C
COc1ccc(F)c(F)c1C(=O)c1cnc(NC2CCN(S(C)(=O)=O)CC2)nc1N,0.43 °C,-0.36 °C,0.34 °C,-0.08 °C,2.35 °C,0.93 °C,0.19 °C,0.42 °C,-0.07 °C,-0.14 °C,0.71 °C,0.06 °C,0.31 °C,-0.18 °C,1.43 °C,0.03 °C,0.5 °C,0.57 °C,-0.08 °C,-0.09 °C
C[C@@H](NC(=O)c1ncnc(N)c1Cl)c1ncc(C(=O)Nc2cc(C(F)(F)F)c(Cl)cn2)s1,1.26 °C,1.15 °C,2.82 °C,-0.27 °C,0.84 °C,0.73 °C,-1.6 °C,2.52 °C,0.56 °C,0.43 °C,0.35 °C,1.01 °C,1.42 °C,1.75 °C,0.42 °C,0.8 °C,0.35 °C,0.67 °C,0.58 °C,0.7 °C
CN(C)C/C=C/C(=O)Nc1ccc(C(=O)Nc2cccc(Nc3ncc(Cl)c(-c4c[nH]c5ccccc45)n3)c2)cc1,4.03 °C,6.62 °C,0.47 °C,1.95 °C,7.28 °C,4.75 °C,2.35 °C,3.99 °C,1.75 °C,9.77 °C,4.58 °C,12.2 °C,2.21 °C,1.68 °C,4.17 °C,11.9 °C,1.36 °C,5.36 °C,10.1 °C,1.88 °C
